# In PubChem BioAssay (EPA / NIEHS):
# Results filed as inconclusive are left out. The source made the active and inactive calls. The calls were made as follows, unless noted: active = hit-call score of the fitted dose curve at least 0.9, where 1 is the maximum; inconclusive = response in the unintended direction; inactive = score below 0.9.
# How the values were obtained:
# [1] = target: human Androgen Receptor (AR), AR (gene 367) (UniProt P10275); assay: NVS_NR_hAR: NovaScreen (NVS) Nuclear Receptor Binding Assay for human Androgen Receptor (AR) (AID 2283332)
# How it was run: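 Radioligand competitive binding, scintillation read-out, in cell-free extract from LnCAP, measured 20 h after dosing. Screened first in duplicate at 25 uM, then concentration series for actives; activity fitted against DMSO.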
# [2] = target: chimpanzee Androgen Receptor (AR), AR (gene 747460) (UniProt O97775); assay: NVS_NR_cAR: NovaScreen (NVS) Nuclear Receptor Binding Assay for chimpanzee Androgen Receptor (AR) (AID 2283346);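 also: radioligand displacement from AR measured by scintillation counting in a cell-free assay; a loss of bound radioligand signal versus DMSO counts as binding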
# Chain of chimpanzee Androgen Receptor (AR), AR (gene 747460) (O97775 whole entry, looked up): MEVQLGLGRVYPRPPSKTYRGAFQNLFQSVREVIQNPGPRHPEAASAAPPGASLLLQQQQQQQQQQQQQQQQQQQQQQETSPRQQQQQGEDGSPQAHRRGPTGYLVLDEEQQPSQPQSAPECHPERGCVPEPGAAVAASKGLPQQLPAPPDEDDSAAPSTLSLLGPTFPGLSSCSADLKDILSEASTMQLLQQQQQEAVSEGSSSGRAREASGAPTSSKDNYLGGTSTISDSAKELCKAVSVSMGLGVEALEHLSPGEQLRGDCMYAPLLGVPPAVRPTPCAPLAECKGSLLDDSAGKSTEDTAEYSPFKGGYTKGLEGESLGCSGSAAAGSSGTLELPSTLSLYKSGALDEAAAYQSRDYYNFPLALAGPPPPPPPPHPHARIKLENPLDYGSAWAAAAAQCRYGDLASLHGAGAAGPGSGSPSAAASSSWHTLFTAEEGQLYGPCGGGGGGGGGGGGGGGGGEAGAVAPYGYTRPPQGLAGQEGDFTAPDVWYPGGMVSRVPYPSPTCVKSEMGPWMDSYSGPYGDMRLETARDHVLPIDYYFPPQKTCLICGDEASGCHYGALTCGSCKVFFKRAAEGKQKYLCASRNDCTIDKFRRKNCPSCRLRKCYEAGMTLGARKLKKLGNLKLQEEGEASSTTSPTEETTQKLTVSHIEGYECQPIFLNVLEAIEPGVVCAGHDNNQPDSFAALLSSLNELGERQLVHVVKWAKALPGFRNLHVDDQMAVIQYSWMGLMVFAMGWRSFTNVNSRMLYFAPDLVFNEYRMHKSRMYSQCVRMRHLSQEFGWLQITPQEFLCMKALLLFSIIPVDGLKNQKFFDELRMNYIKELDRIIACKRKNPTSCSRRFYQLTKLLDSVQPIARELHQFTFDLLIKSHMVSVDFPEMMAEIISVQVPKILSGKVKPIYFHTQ
# How it was run: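 Cell-free competition binding with insect-cell (Sf9/Sf21) extracted chimpanzee AR; scintillation signal from lysate at 72 h. Screened in duplicate at 25 uM, then concentration-response for actives; fitting relative to DMSO.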
# [3] = target: Small conductance calcium-activated potassium channel protein 1 (Rattus norvegicus) (UniProt P70606); assay: NVS_IC_rKCaCh: NovaScreen (NVS) Ion Channel Assay for rat Potassium Channel, Ca2+ Act., VI (KCaCh) (AID 2283336)
# Chain of Small conductance calcium-activated potassium channel protein 1 (Rattus norvegicus) (P70606 whole entry, looked up): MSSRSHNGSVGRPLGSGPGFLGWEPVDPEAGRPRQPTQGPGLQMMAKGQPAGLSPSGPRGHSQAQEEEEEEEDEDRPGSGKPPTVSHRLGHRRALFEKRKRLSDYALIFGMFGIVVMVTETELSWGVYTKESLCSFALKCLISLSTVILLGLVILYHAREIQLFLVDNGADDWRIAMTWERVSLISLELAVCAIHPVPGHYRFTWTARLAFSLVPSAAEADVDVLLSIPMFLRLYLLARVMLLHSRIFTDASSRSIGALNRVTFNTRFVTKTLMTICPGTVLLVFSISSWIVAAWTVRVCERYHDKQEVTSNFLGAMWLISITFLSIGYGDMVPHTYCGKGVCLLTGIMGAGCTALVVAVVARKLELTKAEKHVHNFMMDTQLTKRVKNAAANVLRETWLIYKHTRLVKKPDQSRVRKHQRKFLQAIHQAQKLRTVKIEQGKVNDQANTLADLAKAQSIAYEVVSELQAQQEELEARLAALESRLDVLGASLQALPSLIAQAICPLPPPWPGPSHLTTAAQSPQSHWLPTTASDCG
# How it was run: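 Filter-based scintillation counting of radioligand bound to rat forebrain membrane preparations, measured 1 h after compound addition. Primary screen used 25 uM in duplicate, with concentration-response follow-up; signal decrease relative to DMSO marks activity.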
# [4] = target: bovine Gamma-Aminobutyric Acid Type A Receptor Agonist (GABAR Agonist), GABRA1 (gene 780973) (UniProt P08219); assay: NVS_LGIC_bGABAR_Agonist: NovaScreen (NVS) Ligand-Gated Ion Channel Assay for bovine Gamma-Aminobutyric Acid Type A Receptor Agonist (GABAR Agonist) (AID 2283338)
# Chain of bovine Gamma-Aminobutyric Acid Type A Receptor Agonist (GABAR Agonist), GABRA1 (gene 780973) (P08219 whole entry, looked up): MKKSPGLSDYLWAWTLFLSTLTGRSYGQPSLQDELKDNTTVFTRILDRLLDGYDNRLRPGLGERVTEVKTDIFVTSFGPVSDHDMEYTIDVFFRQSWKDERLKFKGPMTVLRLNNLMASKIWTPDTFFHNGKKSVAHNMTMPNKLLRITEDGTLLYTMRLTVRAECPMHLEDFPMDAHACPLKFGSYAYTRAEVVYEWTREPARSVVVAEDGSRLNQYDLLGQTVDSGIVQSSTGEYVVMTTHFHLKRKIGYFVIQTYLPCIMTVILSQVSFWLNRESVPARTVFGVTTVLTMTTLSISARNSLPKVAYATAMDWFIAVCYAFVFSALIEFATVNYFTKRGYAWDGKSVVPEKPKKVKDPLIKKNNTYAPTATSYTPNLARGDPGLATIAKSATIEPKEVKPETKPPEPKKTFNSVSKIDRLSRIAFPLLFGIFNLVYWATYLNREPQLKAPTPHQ
# How it was run: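 Radioligand binding to bovine cerebellar membranes in agonist format, read by filter-based scintillation counting after 1 h. Primary screen in duplicate at 25 uM, with actives followed in concentration series. Gain of signal versus DMSO.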
# [5] = target: Estrogen receptor (Homo sapiens) (UniProt P03372); assay: OT_ER_ERaERa_1440: Odyssey Thera (OT) 24-hour HEK293T Protein-Complementation Assay for Estrogen Receptor-alpha/-alpha Homodimer (AID 2283349);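 also: hits raise fluorescence above DMSO for agonists and antagonists alike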
# Chain of Estrogen receptor (Homo sapiens) (P03372 whole entry, looked up, the tested form may be a part): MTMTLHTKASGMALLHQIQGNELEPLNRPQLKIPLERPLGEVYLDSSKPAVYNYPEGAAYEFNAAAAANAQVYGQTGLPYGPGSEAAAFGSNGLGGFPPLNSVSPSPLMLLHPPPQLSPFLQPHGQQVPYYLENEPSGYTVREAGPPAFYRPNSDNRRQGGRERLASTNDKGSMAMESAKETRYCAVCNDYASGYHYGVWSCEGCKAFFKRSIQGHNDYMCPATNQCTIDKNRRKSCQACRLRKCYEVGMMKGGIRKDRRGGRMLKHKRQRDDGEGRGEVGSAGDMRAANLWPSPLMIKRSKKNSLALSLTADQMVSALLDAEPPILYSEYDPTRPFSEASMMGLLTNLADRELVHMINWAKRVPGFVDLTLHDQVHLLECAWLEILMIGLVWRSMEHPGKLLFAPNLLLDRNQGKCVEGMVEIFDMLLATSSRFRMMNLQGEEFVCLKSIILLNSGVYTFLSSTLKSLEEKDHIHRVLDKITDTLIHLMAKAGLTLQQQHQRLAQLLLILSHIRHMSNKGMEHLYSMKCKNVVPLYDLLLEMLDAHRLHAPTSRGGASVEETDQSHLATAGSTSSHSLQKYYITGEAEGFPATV
# How it was run: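 HEK293T, stable ERα LBD (aa 310-547) homodimer PCA; 24 h compound exposure; mean fluorescence intensity (nuclear for agonists, nuclear plus cytoplasmic for antagonists) vs vehicle; positive fitting direction, DMSO baseline.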
# [6] = target: rat Gamma-Aminobutyric Acid Type A Receptor BDZ, alpha 6 site (GABARa6), Gabra6 (gene 29708) (UniProt P30191); assay: NVS_LGIC_rGABARa6: NovaScreen (NVS) Ligand-Gated Ion Channel Assay for rat Gamma-Aminobutyric Acid Type A Receptor BDZ, alpha 6 site (GABARa6) (AID 2283339)
# Chain of rat Gamma-Aminobutyric Acid Type A Receptor BDZ, alpha 6 site (GABARa6), Gabra6 (gene 29708) (P30191 whole entry, looked up): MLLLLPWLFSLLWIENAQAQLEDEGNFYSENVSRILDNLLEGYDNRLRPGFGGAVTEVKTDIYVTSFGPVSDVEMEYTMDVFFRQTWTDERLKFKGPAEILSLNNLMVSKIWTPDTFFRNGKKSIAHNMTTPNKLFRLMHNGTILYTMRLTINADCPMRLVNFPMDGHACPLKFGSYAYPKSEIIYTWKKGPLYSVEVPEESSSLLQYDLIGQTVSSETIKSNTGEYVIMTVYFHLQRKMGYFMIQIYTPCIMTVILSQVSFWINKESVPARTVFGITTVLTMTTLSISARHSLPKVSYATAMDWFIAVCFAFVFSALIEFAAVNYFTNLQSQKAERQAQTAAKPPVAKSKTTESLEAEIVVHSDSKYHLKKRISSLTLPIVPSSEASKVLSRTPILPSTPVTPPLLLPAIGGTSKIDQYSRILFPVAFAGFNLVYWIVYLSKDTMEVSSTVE
# How it was run: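 Actives from a 25 uM duplicate screen were retested in concentration series (max 50 uM). Specific radioligand displacement from rat cerebellar membranes was counted by filter-based scintillation at 1 h; DMSO served as baseline.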
# [7] = target: Voltage-gated inwardly rectifying potassium channel KCNH2 (Homo sapiens) (UniProt Q12809); assay: NVS_IC_hKhERGCh: NovaScreen (NVS) Ion Channel Assay for human Potassium Channel ERG (KhERGCh) (AID 2283333)
# How it was run: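 Membranes from CHO cells expressing human ERG; displacement of radioligand measured by filtration and scintillation after 0.75 h. Single-concentration duplicate screen at 25 uM, then concentration-response for actives; DMSO baseline.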
# [8] = NVS_IC_rCaBTZCHL: NovaScreen (NVS) Ion Channel Assay for Calcium Channel, Type L, Benzothiazepine Site (CaBTZCHL) (AID 2283337)
# How it was run: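 Benzothiazepine-site binding was assessed in a tissue-derived, cell-free rat cortical membrane system. After 1.5 h exposure, radioactivity retained on filters was quantified by scintillation; positive and negative controls accompanied every plate.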
# [9] = target: rat Glycine Receptor, Strychnine-sensitive (GlyRStrySens), Glra1 (gene 25674) (UniProt P07727); assay: NVS_LGIC_rGlyRStrySens: NovaScreen (NVS) Ligand-Gated Ion Channel Assay for rat Glycine Receptor, Strychnine-sensitive (GlyRStrySens) (AID 2283341)
# Chain of rat Glycine Receptor, Strychnine-sensitive (GlyRStrySens), Glra1 (gene 25674) (P07727 whole entry, looked up): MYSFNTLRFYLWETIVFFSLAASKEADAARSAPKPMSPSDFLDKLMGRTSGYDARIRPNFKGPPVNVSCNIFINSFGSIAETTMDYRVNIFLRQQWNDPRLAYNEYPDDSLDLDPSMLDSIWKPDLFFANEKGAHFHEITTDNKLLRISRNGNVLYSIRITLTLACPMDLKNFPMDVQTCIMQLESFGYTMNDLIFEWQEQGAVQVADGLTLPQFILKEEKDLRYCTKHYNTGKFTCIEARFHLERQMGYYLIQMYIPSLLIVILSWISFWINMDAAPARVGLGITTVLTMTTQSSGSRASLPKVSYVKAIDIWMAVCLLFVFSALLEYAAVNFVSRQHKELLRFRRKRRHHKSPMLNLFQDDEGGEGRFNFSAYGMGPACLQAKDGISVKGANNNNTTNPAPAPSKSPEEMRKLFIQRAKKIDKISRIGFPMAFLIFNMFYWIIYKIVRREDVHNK
# How it was run: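 Radioligand displacement on rat spinal cord membranes, 1 hr, filter scintillation read-out. Single-concentration duplicate screen at 25 uM; chemicals meeting threshold (e.g., 30% inhibition) rerun in concentration-response up to 50 uM. Loss of binding fitted versus DMSO.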
# [10] = system: guinea pig Histamine Receptor (H2), gene 100729734; assay: NVS_GPCR_gH2: NovaScreen (NVS) G Protein-Coupled Receptor Assay for guinea pig Histamine Receptor (H2) (AID 2283342)
# How it was run: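 Guinea pig striatal membrane preparation with specific radioligand; bound counts measured by filtration and scintillation 1 h post-dosing, DMSO as baseline. Chemicals passing a 25 uM duplicate screen were titrated to a 50 uM maximum.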
# NCBI gene 100848466 = assay: NVS_NR_bPR: NovaScreen (NVS) Nuclear Receptor Binding Assay for bovine Progextron Receptor (PR) (AID 2283343)
# How it was run: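 Competitive radioligand binding with membranes from bovine uterus, scintillation read-out at 18 h post-dose. Compounds first tested in duplicate at 25 uM, then actives in concentration series; loss-of-signal relative to DMSO.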
# [11] = target: Glutamate receptor ionotropic, kainate 1 (Rattus norvegicus) (UniProt P22756); assay: NVS_IC_rKAR: NovaScreen (NVS) Ion Channel Assay for rat Kainic Acid Receptors (KAR) (AID 2283334; active = hit-call score of the fitted dose curve at least 0.9, where 1 is the maximum; inactive = score below 0.9)
# How it was run: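 Rat forebrain membrane preparation incubated 1 h with radioligand and test chemical; bound signal read by filtration and scintillation. Single-concentration screen at 25 uM, then concentration series to 50 uM maximum.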
# [12] = target: human Peripheral-type Benzodiazepine Receptor (PBR), TSPO (gene 706) (UniProt P30536); assay: NVS_MP_hPBR: NovaScreen (NVS) Membrane Protein Assay for human Peripheral-type Benzodiazepine Receptor (PBR) (AID 2283331);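 also: hits reduce radioligand binding relative to DMSO baseline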
# How it was run: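 Cell-free binding to human colonic membrane preparations measured by filter-based scintillation counting after 1 h. Compounds first run at 25 uM in duplicate, then concentration series for actives; signal loss against DMSO baseline.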
# [13] = target: rat Peripheral-type Benzodiazepine Receptor (PBR), Tspo (gene 24230) (UniProt P16257); assay: NVS_MP_rPBR: NovaScreen (NVS) Membrane Protein Assay for rat Peripheral-type Benzodiazepine Receptor (PBR) (AID 2283335)
# How it was run: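 Single-concentration duplicate screening at 25 uM preceded concentration-series retesting of actives. Binding of a specific radioligand to rat kidney membrane PBR was read by filtration radiodetection after 1 h, with plate-wise positive and negative controls.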
# [14] = target: bovine Estrogen Receptor (ER), ESR1 (gene 407238) (UniProt P49884); assay: NVS_NR_bER: NovaScreen (NVS) Nuclear Receptor Binding Assay for bovine Estrogen Receptor (ER) (AID 2283345);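 also: actives lower the bound radioligand count which means they displace the ER ligand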
# Chain of bovine Estrogen Receptor (ER), ESR1 (gene 407238) (P49884 whole entry, looked up): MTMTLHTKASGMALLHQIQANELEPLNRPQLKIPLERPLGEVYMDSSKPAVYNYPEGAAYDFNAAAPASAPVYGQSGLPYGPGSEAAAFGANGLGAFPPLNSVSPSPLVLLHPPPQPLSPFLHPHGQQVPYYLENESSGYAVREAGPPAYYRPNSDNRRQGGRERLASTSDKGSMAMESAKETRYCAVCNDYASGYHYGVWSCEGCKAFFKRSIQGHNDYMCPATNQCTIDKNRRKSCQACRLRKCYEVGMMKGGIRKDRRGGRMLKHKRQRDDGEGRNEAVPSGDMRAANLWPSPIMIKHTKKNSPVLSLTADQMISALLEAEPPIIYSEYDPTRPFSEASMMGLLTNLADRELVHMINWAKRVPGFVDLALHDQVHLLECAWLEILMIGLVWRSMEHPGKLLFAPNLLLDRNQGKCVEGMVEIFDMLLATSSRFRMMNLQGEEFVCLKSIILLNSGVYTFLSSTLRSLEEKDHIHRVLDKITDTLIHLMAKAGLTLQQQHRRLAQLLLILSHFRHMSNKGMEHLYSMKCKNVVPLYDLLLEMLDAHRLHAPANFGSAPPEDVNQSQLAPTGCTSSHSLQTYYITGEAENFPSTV
# How it was run: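 Cell-free radioligand binding with bovine uterine membrane extracts, read 18 hours after dosing by scintillation counting. Loss of signal versus DMSO baseline indicates displacement. Primary screen run in duplicate at 25 uM, actives followed in concentration series.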
# [15] = target: Estrogen receptor (Homo sapiens) (UniProt P03372); assay: NVS_NR_hER: NovaScreen (NVS) Nuclear Receptor Binding Assay for human Estrogen Receptor (ER) (AID 2283348)
# How it was run: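 Cell-free MCF7-derived ER preparation, specific radioligand displaced by test compound, read by scintillation counting 18 h post-dosing. Duplicate single-point 25 uM screen, then concentration-response confirmation; DMSO baseline.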
# [16] = target: human Constitutive Androstane Receptor (CAR), NR1I3 (gene 9970) (UniProt Q14994); assay: NVS_NR_hCAR_Antagonist: NovaScreen (NVS) Nuclear Receptor Binding Assay for human Constitutive Androstane Receptor Antagonism (CAR) (AID 2283344)
# Chain of human Constitutive Androstane Receptor (CAR), NR1I3 (gene 9970) (Q14994 whole entry, looked up): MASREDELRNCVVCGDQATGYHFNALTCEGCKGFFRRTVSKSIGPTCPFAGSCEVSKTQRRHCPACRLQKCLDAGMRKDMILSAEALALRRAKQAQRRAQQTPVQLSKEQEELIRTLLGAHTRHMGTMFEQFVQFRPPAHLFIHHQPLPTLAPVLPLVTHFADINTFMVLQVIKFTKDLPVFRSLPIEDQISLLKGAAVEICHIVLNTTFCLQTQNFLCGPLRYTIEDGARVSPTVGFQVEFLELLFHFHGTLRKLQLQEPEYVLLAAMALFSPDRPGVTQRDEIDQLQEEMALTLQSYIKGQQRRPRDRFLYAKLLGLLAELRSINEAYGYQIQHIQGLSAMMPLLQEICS
# How it was run: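 Single 25 uM duplicate primary screen, with concentration-series follow-up on actives. Cell-free binding format run in antagonist mode, TR-FRET signal taken 1 h post-dose; activity is signal loss relative to DMSO.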
# [17] = target: Bile acid receptor (Homo sapiens) (UniProt Q96RI1); assay: NVS_NR_hFXR_Antagonist: NovaScreen (NVS) Nuclear Receptor Binding Assay for human Farnesoid X Receptor Antagonism (FXR) (AID 2283350)
# Chain of Bile acid receptor (Homo sapiens) (Q96RI1 whole entry, looked up): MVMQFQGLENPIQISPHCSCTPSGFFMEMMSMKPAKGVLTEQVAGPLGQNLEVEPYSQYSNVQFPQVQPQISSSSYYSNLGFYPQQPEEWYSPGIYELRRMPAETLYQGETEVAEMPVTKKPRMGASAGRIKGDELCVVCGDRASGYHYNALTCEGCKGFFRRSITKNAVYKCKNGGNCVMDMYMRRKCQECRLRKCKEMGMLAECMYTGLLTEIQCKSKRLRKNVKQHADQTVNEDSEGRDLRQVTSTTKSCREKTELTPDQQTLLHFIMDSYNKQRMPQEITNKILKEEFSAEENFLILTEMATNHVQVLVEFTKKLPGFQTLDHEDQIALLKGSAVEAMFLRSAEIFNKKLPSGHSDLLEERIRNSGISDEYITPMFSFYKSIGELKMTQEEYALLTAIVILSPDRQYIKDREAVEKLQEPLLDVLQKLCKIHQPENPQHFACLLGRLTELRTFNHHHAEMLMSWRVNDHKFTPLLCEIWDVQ
# How it was run: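 Antagonist-format time-resolved FRET binding assay with extracted human receptor protein, read 1 hour after compound addition. Compounds first screened at 25 uM in duplicate, then actives tested in concentration series, with loss of signal relative to DMSO.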
compound,measurement,setting,value
Nc1ccc(Cl)cc1N,outcome,[1],inactive
same,AC50,[2],25 µM (active)
O=C(Oc1ccc(Br)cc1)N1CCN2CCC1CC2,outcome,[3],inactive
same,AC50,[4],25 µM (active)
same,outcome,[5],inactive
CC(C)(O)c1cnn2c(-c3ccc(F)c(-c4c(F)cccc4C#N)c3)cnc2n1,outcome,[4],inactive
same,outcome,[6],inactive
C[N+](C)(C)CC1CO1 (stereo not given),outcome,[3],inactive
same,outcome,[5],inactive
CCOC(=O)[C@]1(c2ccccc2)Oc2ccccc2[C@@H]1N,AC50,[7],1.44 µM (active)
same,AC50,[8],7.25 µM (active)
same,AC50,[9],25 µM (active)
same,AC50,[10],4.92 µM (active)
same,outcome,NCBI gene 100848466,inactive
C1=Cc2cccc3cccc1c23,outcome,[11],inactive
CC(C)COC(=O)c1ccccc1C(=O)OCC(C)C,outcome,[12],inactive
same,outcome,[13],inactive
same,outcome,[14],inactive
same,AC50,[5],46.5 µM (active)
Cc1ccc([N+](=O)[O-])cc1,outcome,[14],inactive
same,outcome,[5],inactive
Nc1ccc(Oc2ccc(N)cc2)cc1,outcome,[2],inactive
Clc1ccc(C(c2ccc(Cl)cc2)C(Cl)Cl)cc1,outcome,[15],inactive
same,outcome,[5],inactive
ClC1=C(Cl)C2(Cl)C3C(Cl)C=CC3C1(Cl)C2(Cl)Cl (stereo not given),outcome,[5],inactive
Brc1ccc(Oc2ccccc2)cc1,outcome,[14],inactive
same,outcome,[5],inactive
[O-][Cl+]O,outcome,[15],inactive
same,outcome,[5],inactive
COc1cc(C=O)cc2c1[C@H](COC(N)=O)[C@]1(OC(C)=O)ON2C[C@H]2[C@@H]1N2C(C)=O,outcome,[5],inactive
CN(C)[C@@H]1C(=O)C(C(N)=O)=C(O)[C@@]2(O)C(=O)C3=C(O)c4c(O)cccc4[C@@](C)(O)[C@H]3C[C@@H]12,outcome,NCBI gene 100848466,inactive
same,AC50,[2],37.4 µM (active)
Oc1ccccc1Cl,outcome,[16],inactive
[Cl-].[Cl-].[Hg+2],AC50,[10],8.27 µM (active)
same,outcome,[14],inactive
same,outcome,[2],inactive
same,outcome,[15],inactive
same,outcome,[5],inactive
same,outcome,[17],inactive
CCCCCOC(=O)c1ccccc1C(=O)OCCCCC,outcome,[14],inactive
same,AC50,[5],33.1 µM (active)
Cc1ccc(N)c(N)c1,outcome,[6],inactive
OCCOCCO,outcome,[5],inactive
CO[C@@H]1[C@H](OC(=O)NC(=O)CCl)CC[C@]2(CO2)[C@H]1[C@@]1(C)O[C@@H]1CC=C(C)C,outcome,[5],inactive
Cc1cccc(N)c1N,outcome,[16],inactive
same,AC50,[2],5.01 µM (active)
Cn1cc(-c2ccccc2)c(=O)c(-c2cccc(C(F)(F)F)c2)c1,outcome,[5],inactive
Nc1ccc([N+](=O)[O-])cc1,AC50,[2],25 µM (active)
O=[N+]([O-])C(Br)(CO)CO,outcome,[5],inactive
Nc1ccc(Cc2ccc(N)cc2)cc1,outcome,[9],inactive
CNC(=O)Oc1cccc2c1OC(C)(C)C2,outcome,[5],inactive
Oc1ccc2ccc3cccc4ccc1c2c34,AC50,[2],8.27 µM (active)
CCC(C)c1ccc(O)cc1 (stereo not given),AC50,[2],23 µM (active)
N#CC(Br)Br,outcome,[14],inactive
same,outcome,[5],inactive
CCNS(=O)(=O)C(F)(F)C(F)(F)C(F)(F)C(F)(F)C(F)(F)C(F)(F)C(F)(F)C(F)(F)F,AC50,[16],24.1 µM (active)
same,outcome,[17],inactive
CCCCC(CC)COC(=O)c1ccc(C(=O)OCC(CC)CCCC)c(C(=O)OCC(CC)CCCC)c1 (stereo not given),AC50,[16],10.7 µM (active)
ClC1=C(Cl)[C@]2(Cl)[C@H]3[C@H]([C@@H]4C=C[C@H]3C4)[C@@]1(Cl)C2(Cl)Cl,outcome,[15],inactive
same,outcome,[5],inactive
